Data on 40 compounds can be found in PubChem BioAssay (Tox21).

Records with an inconclusive call do not appear. Unmarked numbers belong to inactive results. Calls of active or inactive are those of the source. Calls follow the shape of the dose curve; as a rule, active = well fitted cell-killing curve with a large enough effect in the repeat runs; inconclusive = weak or mixed curves, or effect the other way; inactive = flat fitted curve, though single readings scatter.
% is scaled to controls: 0 for no effect and ±100 for the full control effect; potency is read from the fitted curve at half-maximal effect.

This test is described as follows: qHTS RealTime-Glo MT Cell Viability Assay in HEK293 cells - 24 hour (AID 1224886). Also: nearly all actives have a fitted effect of over 50% in size. As to activity change, negative = cytotoxicity: top concentration of the series differs between compounds. To be noted: RealTime-Glo luminescence; series mostly up to 76.8 µM; activity change, negative = cytotoxicity: at the top concentration. The text has this: National Center for Advancing Translational Sciences [NCATS]
NIH Chemical Genomics Center [NCGC]
U.S. Environmental Protection Agency [EPA]
National Institutes of Environmental Health Sciences [NIEHS]
National Toxicology Program [NTP]
U.S. Food and Drug Administration [FDA]
Measure of cell viability is critical in the cell-base assay. Analysis of cell viability is necessary for the characterization of cell responses to cytotoxic drugs and environmental stress. A RealTime-Glo MT Cell Viability Assay to monitor cell viability in real time of continues cell culture during 40 hours of compound treatment was used to screen Tox21 10K library compounds in Hek293 cells. The RealTime-Glo MT Cell Viability Assay is a nonlytic, homogeneous, bioluminescent method to measure cell viability in real time using a simple, plate-based method. The assay involves adding NanoLuc luciferase and a cell-permeant prosubstrate to cells in culture. Viable cells reduce the proprietary prosubstrate to generate a substrate for NanoLuc luciferase. This substrate diffuses from cells into the surrounding culture medium, where it is rapidly used by the NanoLuc Enzyme to produce a luminescent signal. The signal correlates with the number of viable cells, making the assay well suited for cytotoxicity studies.
Tox21 Assay Protocol Summary:
The mixture of Hek293 cell suspension and reagents were dispensed at 600cells/6 ul/well in 1536-well tissue culture treated black solid bottom plates using a Multidrop dispenser. After the assay plates were incubated at a 37 C/5% CO2 incubator for 5 hours, 23 nL of compounds dissolved in DMSO, positive and negative controls was transferred to the assay plate by a pintool work station. The plates were incubated at 37 C for 40 hours. The luminescence intensity were measured at 0h, 8h, 16h, 24h, 32h and 40h time points using ViewLux plate reader during compound treatment.
In general terms: qHTS replaces the single test concentration by a dilution series.
In the case of `CC[N+](CC)(CC)Cc1ccccc1`, the “activity change, negative = cytotoxicity” value is 9.58%.
As for `O=C1C=CC(=O)N1c1ccccc1`, the Potency was 12.3 µM (active).
On the same count and under the same terms, in the case of `CCC(C)(C)c1cc(O)c(C(C)(C)CC)cc1O` it was 21.9 µM (active).
On the same count and under the same terms, to `Clc1ccc(C(Cn2ccnc2)OCc2ccsc2Cl)c(Cl)c1` (stereo not given) belongs 15.1 µM (active).
In the case of `C1CC(COCC2CO2)CCC1COCC1CO1` (stereo not given), the “activity change, negative = cytotoxicity” value is -9.07%.
Same read-out and setting: in the case of `CCOC(=O)CN` it was 1.28%; in that of `CCOC(OCC)C(=O)c1ccccc1`, 1.01%.
For the compound `CNC(=O)c1cc(Oc2ccc(NC(=O)Nc3ccc(Cl)c(C(F)(F)F)c3)cc2)ccn1`, the Potency was 3.38 µM (active).
With `CN1CN(C)CN(C)C1`, the “activity change, negative = cytotoxicity” value was -14.6%.
Still for that read-out and setting: in the case of `COc1ccccc1C=O` it was 4.08%; in that of `c1ccc2c(c1)CCC2`, 2.07%; in that of `CC(C)(C)c1n[nH]c(=O)n(N)c1=O`, -5.17%.
Regarding `Cc1cccc(C)c1NC(=O)CN1CCN(CCCC(c2ccc(F)cc2)c2ccc(F)cc2)CC1`, the Potency is 10.7 µM (active).
With `CC(=O)Oc1ccc(C2(c3ccc(OC(C)=O)cc3)Oc3ccccc3NC2=O)cc1`, the “activity change, negative = cytotoxicity” value is -24.9% [at 35.3 µM].
The same measure, in the same setting: in the case of `CSc1c(Cl)c(Cl)c(Cl)c(Cl)c1Cl` it was -29.4%; in that of `CCNc1nc(NC(C)CC)nc(OC)n1` (stereo not given), -16.5%.
On to `CCCC(CC)CCCCCCCN` (stereo not given), for which the Potency is 56.3 µM (active).
Take `O=C(O)CCn1c2c(c3ccccc31)C[C@H](NS(=O)(=O)c1ccc(F)cc1)CC2`: the “activity change, negative = cytotoxicity” value was 11.2% [at 35.3 µM].
Turning to `CCCCCCOc1ccc(O)cc1`, the Potency is 0.0617 µM (active).
On to `Cc1cc(=O)[nH]c(=O)[nH]1`, for which the “activity change, negative = cytotoxicity” value is -0.0464%.
The same measure, in the same setting: to `CCC1CCCCC1` belongs -0.858%.
With `C=C[C@](C)(O)CC[C@@H]1[C@@]2(C)CCCC(C)(C)[C@@H]2CC[C@@]1(C)O`, the Potency was 21.9 µM (active).
For the compound `CC(=O)O[C@@H]1C[C@@H]2CC[C@@]1(C)C2(C)C`, the “activity change, negative = cytotoxicity” value is 0.356%.
For the compound `Cc1cc2c(C(C)C)c(O)c(O)c(C=O)c2c(O)c1-c1c(C)cc2c(C(C)C)c(O)c(O)c(C=O)c2c1O`, the Potency was 10.7 µM (active).
Take `CCCCOC(=O)C(C)CC` (stereo not given): the “activity change, negative = cytotoxicity” value is -3.93%.
Same read-out and setting: to `CCCCCCCC(C)=O` belongs 0.0928%; to `CO[Si](CCC1CCC2OC2C1)(OC)OC` (stereo not given), 6.26%.
With `CC(C)(c1cc(Br)c(O)c(Br)c1)c1cc(Br)c(O)c(Br)c1`, the Potency entry was “inactive”.
Consider `COc1nccnc1CC(C)C`, for which the “activity change, negative = cytotoxicity” value is 9.58%.
With `CCCCNc1c(C(=O)OCC)c(C)nc2c1cnn2CC`, the Potency is 12 µM (active).
For `Cc1cncc(C)c1`, the “activity change, negative = cytotoxicity” value was 0.268%.
Same read-out and setting: to `OCCCS` belongs 7.8%; to `CC(C)(C)C1=CC(=O)C=C(C(C)(C)C)C1=O`, 11.2%.
Same read-out and setting: in the case of `Cc1cccc(C)n1` it was -1.66%.
Turning to `COc1ccccc1OCCNCC(O)COc1cccc2[nH]c3ccccc3c12` (stereo not given), the Potency is 10.7 µM (active).
Regarding `O=S(O)O`, the activity change, negative = cytotoxicity is 11.2% [at 15.8 µM].
The same measure, in the same setting: in the case of `O=C[C@H](O)[C@H](O)[C@H](O)CO` it was -1.53%; in that of `CC(C)=CCCC(C)CCOC(=O)C(C)C` (stereo not given), 6.6%.
Same read-out and setting: to `Nc1ncnc2c1ncn2[C@@H]1O[C@H](COP(=O)(O)O)[C@@H](O)[C@H]1O` belongs 1.5% [at 35.3 µM].
For `C[n+]1c2cc(N)ccc2cc2ccc(N)cc21` (tested in a mixture with another compound), the Potency is 9.52 µM (active).
